# Source: PubChem (several laboratories)
# Most compounds without a hit are left out; they make up all but 1.2% or so of the library.
# bovine MsrA act – bovine methionine sulfoxide reductase A activation. purified bovine MsrA, absorbance read-out. activation, % at 10.6 µM. 360,000 tested, 0.3% active; in the data active = activation above about 7.5%;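 also: 0% = vehicle and 100% = reference activator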
# GC-B act – GC-B (human) receptor activation; AID 1920062; HEK293-GC-B cells, CNP EC30, cGMP TR-FRET; 0% at EC30 CNP, 100% saturating CNP; 370,000 tested, 0.11% active; activation, % at 10 µM;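 active = activation at 10 µM reaching about 35% in either raw or pattern-adjusted values, limit read from the data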
# GC-A act – GC-A (human) enzyme activation. P16066. HEK293 GC-A cells, cGMP TR-FRET, EC30 ANP; 0% at EC30 ANP, 100% saturating ANP. activation, % at 10 µM. 370,000 tested, 0.14% active. AID 1671463; in the data active = activation above about 40%
# MsrA inhibitor – bovine MsrA inhibition; purified bovine MsrA, absorbance read-out; inhibition, % at 15.5 µM; 360,000 tested, 0.75% active; AID 651718;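 also: 0% = vehicle wells with enzyme and 100% = reference inhibitor wells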
# MsrA inh confirm – confirmation of bovine MsrA inhibitors | shares compounds with MsrA inhibitor | purified bovine MsrA, absorbance read-out | inhibition, % at 15.5 µM | 2,300 tested, 41% active | AID 651822;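 also: coupled to thioredoxin reductase with NADPH and selenocystamine and DMSO as substrate; 0% = vehicle only and 100% = full effect of reference inhibitor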
# Starred values were filed as active, the others as inactive; · = no result given; ! = not active in a repeat. Rule as the data show it, unless noted: active = inhibition above about 4.5%; inactive = the rest.
SMILES,bovine MsrA act,GC-B act,GC-A act,MsrA inhibitor,MsrA inh confirm
CCCCOCCCNC(=O)C[C@H]1C[C@@]2(C(=O)OC)C(=C[C@H](C(C)C)O[C@@H]2C2CC2)N(Cc2ccco2)C1=O,·,-4.2,-1.7,·,·
CCN(CC)c1ccc(C=Nc2cccc(S(=O)(=O)N3CCOCC3)c2)c(O)c1,-4.6,-2.8,1.6,5.8*,5.2*
COC(=O)[C@]12C[C@H](CC(=O)N3CCC(c4ccccc4)CC3)C(=O)N(CCc3ccc(OC)c(OC)c3)C1=C[C@H](COCc1ccccc1)O[C@@H]2C,·,7.1,0.7,·,·
CCC(C(=O)OC)n1cnc2scc(-c3ccc(C)c(C)c3)c2c1=O (configuration not stated),-1.9,4.0,-4.8,7.5*,5.3*
O=C(N/N=C/C=C/c1cccc([N+](=O)[O-])c1)c1ccncc1,-2.6,1.4,6.4,-2.1,·
O=C(N/N=C/c1sc(N2CCOCC2)nc1-c1ccccc1)c1ccccc1O,-5.9,-7.8,2.3,6.5*,5.1*
C=CCNCc1cccn1-c1sc2c(c1C#N)CCCC2,-5.7,-4.7,-4.2,-0.9,·
CC(=O)Nc1ccc(/C=N/Nc2nc3ccccc3[nH]2)cc1,-6.4,-11.6,-11.6,8.2*,5.9*
Cc1cccc(N=Nc2cn[nH]c2-c2ccco2)c1,-8.1,0.4,1.7,1.1,·
O=C(N/N=C/c1ccc[nH]1)c1c[nH]c2ccccc12,-12.5,-3.2,1.7,5.8*,4.0
COc1ccccc1N=c1oc2cc(O)ccc2cc1C(N)=O,-2.1,4.0,7.9,1.9,·
O=c1[nH]ncc(N/N=C\c2ccc(O)cc2O)c1Cl,-3.9,-4.9,2.6,6.5*,6.2*
Cc1ccc(C)c(OCc2ccc(C(=O)Nc3ccc([N+](=O)[O-])cn3)o2)c1,-0.9,4.2,4.1,1.0,·
COc1cccc(/C=N/Nc2ncnc(Cl)c2N)c1O,-7.0,-6.6,-1.8,5.7*,5.2*
O=C(N/N=C\c1ccc(O)c([N+](=O)[O-])c1)c1ccccc1-n1cccc1,-18.6,-1.7,-0.5,6.6*,3.7
O=C(N/N=C/c1ccc(O)c([N+](=O)[O-])c1)C(O)(c1ccccc1)c1ccccc1,-4.7,-5.5,2.0,6.4*,4.9*
c1ccc(Cn2c(-c3cncs3)nc3ccccc32)cc1,4.9,2.8,10.5,0.5,·
CCOC(=O)CC(=O)CSc1nc2c(sc(=S)n2-c2ccccc2)c(=O)[nH]1,-4.9,0.2,0.7,6.0*,2.5
c1ccc(Cc2cnc(N3CCN(Cc4cccc(-c5ccsc5)n4)CC3)nc2)cc1,·,4.7,-1.1,-0.6,·
COc1ccc(/C=C(/NC(=O)c2ccc(Br)o2)C(=O)Nc2cccc(C(=O)O)c2)cc1,-6.3,1.1,1.7,5.7*,4.3
Cc1ccccc1Nc1n[nH]c(C)c1[N+](=O)[O-],-4.4,-1.7,0.6,2.0,·
CCOC(=O)N1CCN(C(=O)C[C@H]2C[C@@]3(C(=O)OC)C(=C[C@H](COCc4ccccc4)O[C@@H]3C)N(CCC3=CCCCC3)C2=O)CC1,·,10.1,4.2,-0.8,·
COc1cc(/C=C(/C(=O)c2cccs2)c2nc3ccccc3[nH]2)cc(OC)c1O,-5.9,-15.7,-30.0,5.5*,3.8
COc1ccc2cc(-c3[nH]ncc3CN3CCCC3c3nonc3C)ccc2c1 (configuration not stated),-5.9,1.0,-3.9,32.8*,25.7*
COc1cccc(/C=N/n2c(CO)nc3ccccc32)c1OC,-1.4,6.8,6.8,10.3*,13.0*
SMILES,bovine MsrA act,GC-B act,GC-A act,MsrA inhibitor,MsrA inh confirm
CCCOc1ccc(-c2nn(-c3ccccc3)cc2/C=C2\SC(N)=NC2=O)cc1C,-1.6,0.3,6.0,-0.2,·
Nc1ccc(C(=O)CC(=O)Nc2ccc(Cl)cc2)cc1,0.1,-2.4,5.6,5.0*,1.1
O=C(C1CCC1)N1CCc2cc(S(=O)(=O)N3CCN(c4ccccc4F)CC3)ccc21,·,-3.0,0.0,·,·
O=C(Nc1nc2ccc(S(=O)(=O)N3CCCC3)cc2s1)c1cccs1,-3.8,5.0,1.9,3.3,·
O=C(N/N=C/c1ccccc1)c1cccc2ccccc12,-6.2,2.6,0.7,0.9,·
Cc1cc(=O)[nH]c(N/N=C/c2c(F)c(F)c(F)c(F)c2F)n1,-0.2,-3.6,0.6,1.1,·
Cn1cc(CCOCc2ccccc2)c2ccccc21,·,-3.4,-1.6,0.4,·
Cc1cc(C(=O)N/N=C/c2sc(N3CCOCC3)nc2-c2ccccc2)c(C)o1,-1.5,-4.3,1.8,17.4*,6.7*
O=C(NCc1ccco1)O[C@@H]1CC[C@@]23CCCN2C(=O)CCC[C@H]3C1,·,0.2,4.4,·,·
